Measured values as given in PubChem BioAssay (NCI).
Compounds without any hit were thinned out: in the full panel of roughly 83,000, 20% have a hit.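 The test compound was applied at a single concentration to cells in 96-well plates for 48 hours, and percent growth was recorded.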 Values without a mark were called inactive. Activity calls are given as the source filed them. How the source made its calls: active means growth percent below 10; inactive means the rest.

Key:
Test in all cases: NCI-60 one-dose screen, 48 h (100 = growth as untreated, 0 = no growth, -100 = all killed)
Details in all cases: 10 µM unless noted
SK-MEL-2 melanoma = system: SK-MEL-2 melanoma
EKVX NSCLC = system: EKVX NSCLC
SN12C renal = system: SN12C renal
UO-31 renal = system: UO-31 renal
TK-10 renal = system: TK-10 renal
ACHN renal = system: ACHN renal
A498 renal = system: A498 renal
CCRF-CEM leukemia = system: CCRF-CEM leukemia
MOLT-4 leukemia = system: MOLT-4 leukemia
SR leukemia = system: SR leukemia
RPMI-8226 leukemia = system: RPMI-8226 leukemia
OVCAR-8 ovarian = system: OVCAR-8 ovarian
OVCAR-5 ovarian = system: OVCAR-5 ovarian
OVCAR-4 ovarian = system: OVCAR-4 ovarian
SK-OV-3 ovarian = system: SK-OV-3 ovarian
IGROV1 ovarian = system: IGROV1 ovarian
OVCAR-3 ovarian = system: OVCAR-3 ovarian
HS 578T breast = system: HS 578T breast
NCI/ADR-RES ovarian = system: NCI/ADR-RES ovarian
T-47D breast = system: T-47D breast

Row | Compound | growth (SK-MEL-2 melanoma) | growth (EKVX NSCLC) | growth (SN12C renal) | growth (UO-31 renal) | growth (TK-10 renal) | growth (ACHN renal) | growth (A498 renal) | growth (CCRF-CEM leukemia) | growth (MOLT-4 leukemia) | growth (SR leukemia) | growth (RPMI-8226 leukemia) | growth (OVCAR-8 ovarian) | growth (OVCAR-5 ovarian) | growth (OVCAR-4 ovarian) | growth (SK-OV-3 ovarian) | growth (IGROV1 ovarian) | growth (OVCAR-3 ovarian) | growth (HS 578T breast) | growth (NCI/ADR-RES ovarian) | growth (T-47D breast)
1 | COC(=O)c1ccc2c(c1)n(Cc1ccc3ccccc3c1)c[n+]2Cc1ccc2ccccc2c1 | 5.59% (active) | 71% | 38.4% | 83.6% | 49.1% | 99% | 80.5% | 27.5% | 29.2% | -37.1% (active) | -5.06% (active) | 52.9% | 55.6% | 35.5% | 75.5% | 4.97% (active) | 15.6% | 67.6% | 101% | 0.0638% (active)
2 | c1cc(CNC23CC4CC(CC(C4)C2)C3)cc(C[N+](Cc2cccc(CNC34CC5CC(CC(C5)C3)C4)c2)(Cc2cccc(CNC34CC5CC(CC(C5)C3)C4)c2)Cc2cccc(CNC34CC5CC(CC(C5)C3)C4)c2)c1 (stereo not given) | 31.8% [42 µM] | 30.7% [42 µM] | 7.96% [42 µM] (active) | -8.13% [42 µM] (active) | 27.1% [42 µM] | -9.81% [42 µM] (active) | 50.1% [42 µM] | 3.92% [42 µM] (active) | -21.9% [42 µM] (active) | 9.46% [42 µM] (active) | -11.6% [42 µM] (active) | 7.24% [42 µM] (active) | 7.78% [42 µM] (active) | 29.5% [42 µM] | 61.9% [42 µM] | 10.9% [42 µM] | -26.9% [42 µM] (active) | 58.2% [42 µM] | 21.5% [42 µM] | 24% [42 µM]
3 | O=C1[C@@H](OS(=O)(=O)CC(F)(F)F)[C@H](c2ccc(F)cn2)N1c1cc2c3ccccc3ccc2c2ccccc12 | 89.9% | 87.6% | 80.7% | 62.1% | 88.4% | 76.3% | 83.6% | 9.13% (active) | 0.0781% (active) | 4.47% (active) | 25.1% | 78.6% | 104% | 86.3% | 95.8% | 70% | 49.3% | 68.3% | 72.2% | 84.9%
4 | O=C(CCl)N1CCCc2ccccc21 | 110% | 96.4% | 93.8% | 82.8% | 102% | 101% | 94.5% | 96.8% | 93.5% | 101% | 102% | 107% | 99.2% | 102% | 119% | 106% | 94.9% | 105% | 96.8% | 106%
5 | O=C1Nc2ccc(Cl)cc2/C1=N/c1nc(-c2ccc(Cl)cc2)cs1 | -2.56% (active) | 25.6% | 17.3% | 24.6% | -15.5% (active) | 11.9% | -2.57% (active) | 8.26% (active) | 2.22% (active) | 3.05% (active) | -2.3% (active) | 3.67% (active) | 26.2% | 34.9% | 1.76% (active) | 16.6% | -13.6% (active) | 13.7% | 57.7% | -3.94% (active)
6 | CC(C)NS(=O)(=O)c1cccc(-c2ccc3c4c(n(CCCN(C)C)c(=O)c3c2)-c2ccccc2C4=O)c1 | 101% | 105% | 97.2% | 91% | 114% | 82.4% | 83.3% | 1.51% (active) | 68.2% | -27% (active) | 80.9% | 76.4% | 117% | 101% | 104% | 90% | 110% | 99.8% | 103% | 97.1%
7 | COc1ccc(NC(=O)c2sc3nc(C)c(C(C)=O)cc3c2N)cc1 | 98.5% | 97.2% | 101% | 105% | 75.2% | 95.3% | 71.1% | 92.2% | 84.9% | 84.3% | 85.6% | 91.9% | 91.3% | 95.7% | 99.3% | 115% | 109% | 105% | 98.9% | 82.7%
8 | COc1ccc(/C=C/C(=O)/C=C(/C=C/c2ccc(OC)c(OC)c2)OB(F)F)cc1OC | 76.8% | 38% | -5.34% (active) | 40% | 36.9% | -15.8% (active) | 95.7% | -12% (active) | 1.45% (active) | 0.197% (active) | -20.9% (active) | 5.06% (active) | 65.2% | 44.8% | 81.9% | 49.6% | -8.63% (active) | 50.2% | 30.1% | 35.5%
9 | Cc1cc(C)c(NC(=O)c2sc3nc4c(cc3c2N)CCCCCC4)c(C)c1 | 34.6% | 67.8% | 68.3% | 67.3% | 74.2% | 72.4% | 19.9% | 32.8% | 36.3% | 23.3% | 66.3% | 73.9% | 95.3% | 73.7% | 44.6% | 61.2% | 15.8% | 47.6% | 48.1% | 44.5%
10 | COC(=O)/C=C1\SC(=Nc2cccc(OC)c2)N(CCc2c[nH]c3ccccc23)C1=O | 60.8% | 76.1% | 64.4% | 76.3% | 89.3% | 78.4% | 90.1% | 24.7% | 2.83% (active) | 12% | 19.6% | 52.3% | 96% | 69.7% | 72.4% | 71.7% | 57% | 81% | 62.9% | 46.1%
11 | CNC(=O)c1cc(Oc2ccc3c(c2)sc2nc(-c4ccc(NC(C)=O)cc4)cn23)ccn1 | 45.2% | 54.7% | 52% | 43.9% | 61.4% | 52% | -6.27% (active) | 78.8% | 72.7% | 25.7% | 60.3% | 73% | 90% | 83.5% | 34% | 69.2% | 75% | 43.4% | 52.1% | 16.9%
12 | C#CCN(CCCOc1ccc(Cl)cc1Cl)CCCSC(=O)CCCCCN1/C(=C\C=C2/CCCC(/C=C/C3=[N+](CCCCCC(=O)[O-])c4ccccc4C3(C)C)=C2Cl)C(C)(C)c2ccccc21 | -29% (active) | 61.6% | 5.06% (active) | 94.9% | 50.3% | 102% | 13% | -1.58% (active) | -18.7% (active) | -16.2% (active) | -22.6% (active) | 8.18% (active) | 66.4% | 57.1% | 65% | -13.2% (active) | 1.44% (active) | 6.47% (active) | 106% | -21.4% (active)
13 | Cc1ccn2c3c(c(C(=O)O)c2c1)C(=O)c1ccccc1C3=O | 68.9% | 83% | 78.8% | 63.7% | 142% | 86.2% | 89.2% | 89.5% | 84.8% | 80% | 90.6% | 80.1% | 121% | 69.9% | 98.3% | 81.3% | 45.6% | 43.7% | 85.2% | 90.7%
14 | COC(=O)/C=C1\SC(=Nc2ccc(F)cc2)N(CCc2c[nH]c3ccccc23)C1=O | 102% | 92.6% | 103% | 81% | 106% | 103% | 110% | 68.2% | 76.4% | 85.5% | 93.8% | 87.5% | 110% | 106% | 102% | 98.5% | 104% | 108% | 95.8% | 91.3%
15 | COc1cc(F)c(-c2nc3c(C)cccc3n2Cc2c(F)cccc2F)c(F)c1 | 93.6% | 87.9% | 92.1% | 72.2% | 90.5% | 101% | 87% | 98.6% | 60.6% | 88.3% | 68.2% | 90.5% | 94.6% | 77.6% | 90.5% | 69.4% | 96.2% | 91.6% | 77.9% | 71.4%
